{"source": "PubChem BioAssay (NCATS)", "note": "Results filed as inconclusive are left out. Values without a mark were called inactive. Active and inactive are the calls of the source. The call rests on the fitted dose curve; in most records, active means well fitted cell-killing curve with a large enough effect; inconclusive means small, poorly fitted or top-dose-only effect, or effect the other way; inactive means no such curve, though single readings can be large or run the other way. Potency means the concentration at half of the fitted maximal effect.", "data": [{"test": "Quantitative High-Throughput drug screen in 47 multiple myeloma cell lines against the NCATS MIPE library collection: PCM6_Riken cell viability assay (AID 1919870); further: nearly all actives have a fitted effect of over 30% in size", "settings": "CellTiter-Glo ATP, 48 h; series mostly up to 45.8 µM; viability (% of control): at the top concentration", "excerpt": "PI: Beverly A. Mock Ph.D.\nLaboratory of Cancer Biology and Genetics,\nCenter for Cancer Research, National Cancer Institute,\nNational Institute of Health, Bethesda, Maryland\nDrug resistance and disease progression are common in multiple myeloma (MM) patients, underscoring the need for new therapeutic combinations. […] We hypothesized that effective combinations would reduce MYC expression and enhance p16 activity. […] These preclinical data identify potentially useful drug combinations for evaluation in drug-resistant MM and reveal potential mechanisms of combined drug sensitivity.\nDescribed herein is the primary MIPE qHTS used to cherrypick compounds. Validated compounds were then further tested for potential synergistic activiy.\n[1] Peat TJ, Gaikwad SM, Dubois W, Gyabaah-Kessie N, Zhang S, Gorjifard S, Phyo Z, Andres M, Hughitt VK, Simpson RM, Miller MA, Girvin AT, Taylor A, Williams D, D'Antonio N, Zhang Y, Rajagopalan A, Flietner E, Wilson K, Zhang X, Shinn P, Klumpp-Thomas C, McKnight C, Itkin Z, Chen L, Kazandijian D, Zhang J, Michalowski AM, Simmons JK, Keats J, Thomas CJ, Mock BA. Drug combinations identified by high-throughput screening promote cell cycle transition and upregulate Smad pathways in myeloma. Cancer Lett. 2023 Aug 1;568:216284. doi: 10.1016/j.canlet.2023.216284. Epub 2023 Jun 24. PMID: 37356470; PMCID: PMC10408729.\nSEQUENCE No. (e.g., 1, 2, 3, etc.); […] (e.g., Cells, Incubation, Reagent, etc.); VALUE and DESCRIPTION.\n1; Cells; 5 uL; white, solid bottom 1536-well Greiner assay plate.\n2; Compounds; 23 nL; Kalypsis pin tool (Wako USA) equipped with a 1536-well pin head to transfer to the assay plates.\n3; Incubation; 48 hours; 37C incubation.\n4; Reagent;5uL; CellTiter Glo (Promega).\n5; Detector; 425V; Luminescence; Viewlux PerkinElmer.\nNOTES (numbers refer to Sequence numbers above)\n1. The cell-based screening methods employed in this study were like those previously published. Briefly, the corresponding myeloma cell lines were screened in 1,536-well plates with 500 cells, 5-uL per well for inhibition of cell viability (assessed by measuring ATP levels with CellTiterGlo).\n2. NCATS MIPE 4.0 library of approved and investigational drugs were added using the Kalypsis pin tool. Wells treated with DMSO only for 100% viability and media only for 0% viability were used as controls.\n3. The assay plates were covered and incubated for 48 hours in a 37C, 5% CO2 incubator with controlled humidity.\n4. After 48 hours, CellTilter-GloTM luminescent substrate mix (Promega) reagent was added to the assay plate and plates we incubated for 5 min at room temperature.\n5. Signal was measured as median relative luminescence units on a ViewLux (PerkinElmer) multiplate reader.\n[1] Heske CM, Davis MI, Baumgart JT, Wilson K, Gormally MV, Chen L, Zhang X, Ceribelli M, Duveau DY, Guha R, Ferrer M, Arnaldez FI, Ji J, Tran HL, Zhang Y, Mendoza A, Helman LJ, Thomas CJ. Matrix Screen Identifies Synergistic Combination of PARP Inhibitors and Nicotinamide Phosphoribosyltransferase (NAMPT) Inhibitors in Ewing Sarcoma. Clin Cancer Res. 2017 Dec 1;23(23):7301-7311. doi: 10.1158/1078-0432.CCR-17-1121. Epub 2017 Sep 12. PMID: 28899971; PMCID: PMC6636827.", "values": [{"smiles": "O=c1ncn2nc(Sc3ccc(F)cc3F)ccc2c1-c1c(Cl)cccc1Cl", "Potency": "13.2 µM (active)"}, {"smiles": "O=C1CCc2cc(OCCCCc3nnnn3C3CCCCC3)ccc2N1", "viability (% of control)": "73.9%"}, {"smiles": "CC(=O)Oc1ccccc1C(=O)O", "Potency": "5.26 µM (active)"}, {"smiles": "COc1ccc(-c2oc3cc(OC)ccc3c2C(=O)c2ccc(C#N)cc2)cc1", "Potency": "5.26 µM (active)"}, {"smiles": "Cc1ccc(NC(=O)c2cccc(C(C)(C)C#N)c2)cc1Nc1ccc2ncn(C)c(=O)c2c1", "viability (% of control)": "74.8%"}, {"smiles": "C[C@H](NC(=O)Cc1cc(F)cc(F)c1)C(=O)N[C@@H]1C(=O)N(C)c2ccccc2-c2ccccc21", "Potency": "5.26 µM (active)"}, {"smiles": "CC(c1cc2ccccc2s1)N(O)C(N)=O", "note": "(stereo not given)", "viability (% of control)": "112%"}, {"smiles": "C[C@]12CC[C@H](O)CC1=CC[C@@H]1[C@H]2CC[C@]2(C)C(c3cccnc3)=CC[C@H]12", "viability (% of control)": "95.9% [at 23.2 µM]"}, {"smiles": "COc1ccc(-c2ccc3c(N4CCOCC4)nc(N4C[C@@H](C)O[C@@H](C)C4)nc3n2)cc1CO", "Potency": "1.48 µM (active)"}, {"smiles": "COc1cc(Oc2ccnc3cc(OC)c(OC)cc23)ccc1NC(=O)NC(C)c1nccs1", "note": "(stereo not given)", "Potency": "13.2 µM (active)"}, {"smiles": "O=C(Nc1ccc(F)c(C(F)(F)F)c1)Nc1nnc(-c2ccncc2)s1", "Potency": "1.87 µM (active)"}, {"smiles": "O=C1CCC(N2C(=O)c3ccccc3C2=O)C(=O)N1", "note": "(stereo not given)", "viability (% of control)": "125%"}, {"smiles": "COc1c(Cl)cc2c([nH]c3cnccc32)c1NC(=O)c1cccnc1C", "Potency": "1.66 µM (active)"}, {"smiles": "OC(CN1CCC(Cc2ccc(F)cc2)CC1)c1ccc(Cl)cc1", "note": "(stereo not given)", "viability (% of control)": "100%"}, {"smiles": "OCCn1cc(-c2cnc3nnn(Cc4ccc5ncccc5c4)c3n2)cn1", "viability (% of control)": "98.1%"}, {"smiles": "CS(=O)(=O)c1cccc(CNc2nc(Nc3ccc4c(c3)CCC(=O)N4)ncc2C(F)(F)F)c1", "Potency": "7.43 µM (active)"}, {"smiles": "CCc1cc(Nc2nccc(-c3c(-c4ccc(OC)c(C(=O)Nc5c(F)cccc5F)c4)nc4ccccn34)n2)c(OC)cc1N1CCC(N2CCN(S(C)(=O)=O)CC2)CC1", "viability (% of control)": "97.2%"}, {"smiles": "NS(=O)(=O)c1cc2c(cc1Cl)NC=NS2(=O)=O", "viability (% of control)": "126%"}, {"smiles": "Cc1c(C)c2c(c(C)c1O)CCC(C)(COc1ccc(CC3SC(=O)NC3=O)cc1)O2", "note": "(stereo not given)", "Potency": "20.9 µM (active)"}, {"smiles": "c1ccc(-c2nn3c(c2-c2ccnc4cc(OCCN5CCOCC5)ccc24)CCC3)nc1", "Potency": "1.48 µM (active)"}, {"smiles": "S=C(NCc1ccc2c(c1)OCO2)N1CCN(c2ncnc3c2oc2ccccc23)CC1", "Potency": "4.81 µM (active)"}, {"smiles": "Nc1nc2[nH]cc(CCc3ccc(C(=O)N[C@@H](CCC(=O)O)C(=O)O)cc3)c2c(=O)[nH]1", "viability (% of control)": "122%"}, {"smiles": "CC(C)(C)OC(=O)CN(Cc1ccc(Cl)cc1)Cc1ccc([N+](=O)[O-])s1", "viability (% of control)": "87%"}, {"smiles": "NNCCc1ccccc1", "viability (% of control)": "97%"}, {"smiles": "Cn1cnc2c(F)c(Nc3ccc(Br)cc3Cl)c(C(=O)NOCCO)cc21", "Potency": "0.166 µM (active)"}, {"smiles": "Cn1cnc([N+](=O)[O-])c1Sc1ncnc2nc[nH]c12", "Potency": "11.8 µM (active)"}, {"smiles": "CC1(C)Cc2c(-c3ccccc3)c(-c3ccc(Cl)cc3)c(CC(=O)O)n2C1", "Potency": "20.9 µM (active)"}, {"smiles": "COc1ccc(CC2=NN3C([C@@H](CCc4ccccc4)[C@@H](C)O)=NC(C)C3C(=O)N2)cc1OC", "note": "(stereo not given in full)", "viability (% of control)": "140%"}, {"smiles": "COc1ccc([C@@H]2CC(=O)c3c(O)cc(O[C@@H]4O[C@H](CO[C@@H]5O[C@@H](C)[C@H](O)[C@@H](O)[C@@H]5O)[C@@H](O)[C@H](O)[C@@H]4O)cc3O2)cc1O", "viability (% of control)": "98%"}, {"smiles": "OC(CCN1CCCCC1)(c1ccccc1)C1CC2C=CC1C2", "note": "(stereo not given)", "viability (% of control)": "127%"}, {"smiles": "Oc1cccc(-c2nc(N3CCOCC3)c3oc4ncccc4c3n2)c1", "Potency": "0.54 µM (active)"}, {"smiles": "CC(C)(C)NCC(O)c1ccc(O)c(CO)c1", "note": "(stereo not given)", "viability (% of control)": "123%"}, {"smiles": "Nc1nc2c(ncn2COCCO)c(=O)[nH]1", "Potency": "23.5 µM (active)"}, {"smiles": "NC(=O)c1cnccn1", "viability (% of control)": "137%"}, {"smiles": "O=C(O)[C@@H](c1ccc(OCc2ccc3ccccc3n2)cc1)C1CCCC1", "viability (% of control)": "98.7%"}, {"smiles": "O=C(c1cc(Cc2n[nH]c(=O)c3ccccc23)ccc1F)N1CCN(C(=O)C2CC2)CC1", "Potency": "11.8 µM (active)"}, {"smiles": "CN(C)c1ccc(C2Nc3ccc4ccccc4c3C3=C2C(=O)CC(C)(C)C3)cc1Br", "note": "(stereo not given)", "viability (% of control)": "90.3%"}, {"smiles": "CCC(C)N(C)C(=O)c1cc2ccccc2c(-c2ccccc2Cl)n1", "note": "(stereo not given)", "Potency": "16.6 µM (active)"}, {"smiles": "O=C(Nc1cccnc1)N1CCC(Cc2cccc(Oc3ccc(C(F)(F)F)cn3)c2)CC1", "Potency": "14.8 µM (active)"}, {"smiles": "NC(=O)c1ccc(-c2nc(-c3ccc4c(c3)OCCO4)c(-c3ccccn3)[nH]2)cc1", "Potency": "13.2 µM (active)"}]}]}
